Records with an inconclusive call do not appear. Calls of active or inactive are those of the source. The calls were made as follows: active = hit-call score of the fitted dose curve at least 0.9, where 1 is the maximum; inconclusive = response in the unintended direction; inactive = score below 0.9.

Luciferin 4-monooxygenase (Photinus pyralis), sequence (P08659 whole entry, looked up): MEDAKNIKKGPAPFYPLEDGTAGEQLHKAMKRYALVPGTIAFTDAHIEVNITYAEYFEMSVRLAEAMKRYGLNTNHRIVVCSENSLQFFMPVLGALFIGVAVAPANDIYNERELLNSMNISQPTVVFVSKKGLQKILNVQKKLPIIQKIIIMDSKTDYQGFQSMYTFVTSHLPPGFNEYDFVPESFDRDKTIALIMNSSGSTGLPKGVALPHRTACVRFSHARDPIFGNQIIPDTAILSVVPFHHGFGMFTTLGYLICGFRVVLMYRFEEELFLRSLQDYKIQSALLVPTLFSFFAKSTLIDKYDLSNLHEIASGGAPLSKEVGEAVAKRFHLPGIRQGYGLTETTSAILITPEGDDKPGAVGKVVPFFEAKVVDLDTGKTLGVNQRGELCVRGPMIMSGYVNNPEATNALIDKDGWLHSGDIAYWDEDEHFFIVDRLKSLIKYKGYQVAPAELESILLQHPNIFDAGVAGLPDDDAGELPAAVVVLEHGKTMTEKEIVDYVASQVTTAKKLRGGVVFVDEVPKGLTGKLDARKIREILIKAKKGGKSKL

The assay addresses Luciferin 4-monooxygenase (Photinus pyralis) (UniProt P08659). The assay is described as follows: CCTE_Simmons_QuantiLum_inhib_2: CCTE's Firefly Luciferase Inhibition Assay, Simmons Lab (AID 2283767).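 As to AC50: potency for inhibitors that lower luciferase luminescence relative to DMSO.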 How it is done: CCTE_Simmons_QuantiLum_inhib_2 is a biochemical, single-readout assay that uses purified luciferase enzyme in a cell-free assay.Measurements were taken 0.5 hour after chemical dosing in a 384-well plate.CCTE_Simmons_QuantiLum_inhib_2 is the assay component measured from the CCTE_Simmons_QuantiLum_inhib_2 assay. It is designed to make measurements of enzyme activity, a form of enzyme reporter, as detected with bioluminescence signals by Luciferase-coupled Quantilum levels technology. This is a secondary assay to CCTE_Simmons_AUR_TPO to evaluate nonspecific enzyme inhibition.Data from the assay component CCTE_Simmons_QuantiLum_inhib_2 was analyzed at the endpoint, CCTE_Simmons_QuantiLum_inhib_2, in the positive analysis fitting direction relative to DMSO as the negative control and baseline of activity. Using a type of enzyme reporter, measures of enzyme activity for loss-of-signal activity can be used to understand inhibition of firefly luciferase. This is an assay endpoint to indicate nonspecific protein inhibition for comparison to aeid 1508 for thyroperoxidase inhibition. To generalize the intended target to other relatable targets, this assay endpoint is annotated to the oxidoreductase intended target family, where the subfamily is monooxygenase.
Quanti-Lum recombinant luciferase (Promega; Madison, Wisconsin) was diluted to 76.9 ng/ml with 200mM potassium phosphate buffer supplemented with 1 mg/ml bovine serum albumin and 65ul (5ng recombinant luciferase) per well was dispensed into opaque, white 384-well plates (Greiner, BioExpress) using an automated liquid handler (BioTek MicroFlo) with a plastic 5 ul tubing cassette. Test compounds were administered using the HDRT as described earlier to achieve a 0.5% final DMSO concentration. Microplates were incubated at 37C in the dark for 30min to mimic the AUR-TPO assay conditions. Luciferase detection reagent (25 ul per well; 9.2 mM dithiothreitol, 75uM Coenzyme A, 147uM dATP, 150uM D-luciferin, 8.9 mM Tricine, 297uM (MgCO3)4.Mg(OH)2.5H20, 742uM MgSO4, 27.8uM EDTA, pH 7.8, final assay concentrations) was then added using a BMG Clariostar plate reader equipped with syringe injectors (BMG LabTech; GmbH). Plates were read using a kinetic luminescence protocol (top read) whereby each well was individually injected with luciferase detection reagent immediately prior to measurement. Three biological replicates of technical singles were run for every chemical concentration tested. A titrated range of LUCINH2 served as a positive control on each plate of the luciferase inhibition screening assay. Test chemicals were administered as a titrated series of 8 concentrations from 5 nM up to 87.5 uM [final] for 30 minutes prior to single endpoint detection. Dimethylsulfoxide [DMSO] was used as the vehicle control. Luciferase Inhibitor I [2-(5-(2-Methoxyphenyl)-1,2,4-oxadiazol-3-yl)pyridine] was used as the positive control and was administered as a titrated series of 8 concentrations from 1 nM up to 100 uM [final].
The AC50 is the midpoint of the concentration-response curve, whichever way the signal moves. For `Cc1cc(NC(=O)C(=O)O)cc(C)c1Oc1ccc(O)c2c1CCC2`, the AC50 is 79.3 µM (active).
Take `CN[C@H]1CC[C@@H](c2ccc(Cl)c(Cl)c2)c2ccc(S(N)(=O)=O)cc21`: the AC50 is 10.7 µM (active).
In the case of `CCCc1cc(=O)[nH]c(=S)[nH]1`, the result was inactive.
The same measure, in the same setting: as for `CNC(=O)[C@H]1O[C@@H](n2cnc3c(NCc4cc(Cl)ccc4OCc4cc(C)no4)ncnc32)[C@H](O)[C@@H]1N`, the entry is “inactive”.
On the same count and under the same terms, as for `C=CCc1ccc(O)c(OC)c1`, the entry is “inactive”; as for `CCOc1ccc2c(c1)C(C)=CC(C)(C)N2`, “inactive”.
`COc1cc(S(=O)(=O)O)c(C)cc1N=Nc1c(O)ccc2cc(S(=O)(=O)O)ccc12`: the AC50 was 10.7 µM (active).
For the compound `CC(C)(C)c1cc(O)c(C(C)(C)C)cc1O`, the call was inactive.
As for `Nc1ccc(S(=O)(=O)c2ccc(N)cc2)cc1`, the call was inactive.
On the same count and under the same terms, as for `Nc1nc(N)c2nc(CNc3ccc(C(=O)N[C@@H](CCC(=O)O)C(=O)O)cc3)cnc2n1`, the entry is “inactive”; as for `CN1CCCC1=O`, “inactive”; as for `CCNc1cccc(C)c1`, “inactive”.
Still for that read-out and setting: as for `CC=Cc1ccc(O)c(OC)c1`, the entry is “inactive”; as for `Cc1ccc(N(C)C)cc1`, “inactive”; as for `COc1ccc(C)cc1N`, “inactive”.
For `CC1=C(/C=C/C(C)=C/C=C/C(C)=C/CO)C(C)(C)CCC1`, the call was inactive.
In the case of `Nc1ccccc1N`, the AC50 is 24.8 µM (active).
Still for that read-out and setting: as for `Oc1ccc2ccccc2c1N=Nc1ccccc1`, the figure is 12.6 µM (active).
The same measure, in the same setting: as for `Cc1c(C(=O)O)c(O)cc2c1C(=O)c1c(O)c([C@@H]3O[C@H](CO)[C@@H](O)[C@H](O)[C@H]3O)c(O)c(O)c1C2=O`, the figure is 18.5 µM (active).
Same read-out and setting: as for `CCCCC(CC)COC(=O)CC(C(=O)OCC(CC)CCCC)S(=O)(=O)O` (stereo unspecified), the figure is 13.1 µM (active).
With `Cc1ccc(C)c(O)c1C`, the outcome was inactive.
For the compound `O=c1c(O)c(-c2ccc(O)c(O)c2)oc2cc(O)cc(O)c12`, the AC50 was 53.8 µM (active).
In the case of `C[C@]12C=CC(=O)C=C1CC[C@@H]1[C@@H]2C(=O)C[C@@]2(C)[C@H]1CC[C@]2(O)C(=O)CO`, the result was inactive.
On to `Cc1cc(=O)[nH]c(=S)[nH]1`, for which the AC50 was 53.8 µM (active).
`Cc1cccc(C)c1O`: the result was inactive.
Still for that read-out and setting: as for `Cc1oc(-c2ccccc2)nc1CCOc1cccc2c1ccn2CCC(=O)O`, the entry is “inactive”.

The values are drawn from PubChem BioAssay (EPA / NIEHS).
